A word on the inhibition: it is the relative decrease from the control value, in per cent.

SMILES strings stand for the structures. Out of some 360,000 compounds screened, about 2,700 (0.75%) were called active. Only a selection was taken, and actives are over-represented in it overall. A number with no mark means an inactive call. Cut-off read from the data, not from the text of the source: active = inhibition above about 4.5%; inactive = the rest.

This assay has as its system Methionine sulfoxide reductase A (Bos taurus). The assay is described as follows: inhibition of methionine sulfoxide reductase A – biochemical, absorbance, bovine, HTS, primary screen (AID 651718).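 Note: 0% = vehicle wells with enzyme and 100% = reference inhibitor wells.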 To be noted: purified bovine MsrA, absorbance read-out; at 15.5 µM; active compounds read high.
As to `CCCCC(=O)N/N=C/c1c(O)n(CC)c(=S)n(CC)c1=O`, the inhibition was 5.43% (active).
With `COc1ccc2c(c1)[C@@]13CCCCC1[C@@H](C2)NCC3` (stereo not given in full), the inhibition was 0.27%.
Turning to `COc1cc(OC)cc(C(=O)NCCN2CCC3(CC2)C(=O)NCN3c2ccccc2)c1`, the inhibition was 0%.
`COc1cccc(CN2CCCC(C(=O)c3ccccc3SC)C2)c1O` (stereo not given): the inhibition was 1.68%.
`CCC(C)NC1(c2ccccc2)CCCCC1` (stereo not given): the inhibition was -0.91%.
Turning to `CS(=O)(=O)N1CCC2CCNC2C1` (stereo not given), the inhibition was 0.9%.
Take `Brc1ccc2c(c1)CNCc1cnnn1-2`: the inhibition was -0.08%.
For the molecule `Cc1cc(N2CCNC[C@@H]2C)ccc1N1CC[C@H](O)C1`, the inhibition is 0%.
With `COC1C(O)C(C)OC(OC2CCC3(C=O)C(CCC4C3CCC3(C)C(C5=CC(=O)OC5)CCC43O)C2)C1O` (stereo not given), the inhibition is 0.09%.
The value for `CCN(CC)C(=O)[C@@H]1C=C2c3cccc4[nH]c(Br)c(c34)C[C@H]2N(C)C1` was 0%; that for `COc1ccc(C(=O)C2CCCN(Cc3ccc(C)s3)C2)cc1OC` (stereo not given) was 4.73% (active); that for `Cc1ccc(CN2CCCC(C(=O)c3ccc4c(c3)OCO4)C2)cc1C` (stereo not given) was 0.84%.
`Clc1ccc([C@@H]2CC3CCC2N3)cn1` (stereo not given in full): the inhibition is -0.82%.
In the case of `CCOc1ccc(-c2cc(C)[n+](CCN(CC)CC)c(-c3ccc(OCC)cc3)c2)cc1`, the inhibition was 5.24% (active).
On to `O=S(=O)(c1ccccc1)N1CCC2CCNC2C1` (stereo not given), for which the inhibition is -0.74%.

Source of the values: PubChem BioAssay AID651718 (The Scripps Research Institute Molecular Screening Center, 2012).
